# For some of these results: Entries with a potency or affinity are not part of this list.
# Legend:
# Parameters in all cases: scale not given: direction of the effect not stated beside the values
# [1] = target: Protein translocase subunit SecA (Escherichia coli (strain K12)) (UniProt P10408); experiment: Assay to Identify E. coli SecA ATPase Inhibitors; type: functional; conditions: 30 µM
# [2] = target: T1, Ubiquitin-activating enzyme e1, putative (Leishmania donovani (strain BPK282A1)) (UniProt E9BSI1); experiment: Leishmania donovani Ubiquitin Activating Enzyme (LdE1); type: functional; conditions: 30 µM
# T1 sequence (whole entry): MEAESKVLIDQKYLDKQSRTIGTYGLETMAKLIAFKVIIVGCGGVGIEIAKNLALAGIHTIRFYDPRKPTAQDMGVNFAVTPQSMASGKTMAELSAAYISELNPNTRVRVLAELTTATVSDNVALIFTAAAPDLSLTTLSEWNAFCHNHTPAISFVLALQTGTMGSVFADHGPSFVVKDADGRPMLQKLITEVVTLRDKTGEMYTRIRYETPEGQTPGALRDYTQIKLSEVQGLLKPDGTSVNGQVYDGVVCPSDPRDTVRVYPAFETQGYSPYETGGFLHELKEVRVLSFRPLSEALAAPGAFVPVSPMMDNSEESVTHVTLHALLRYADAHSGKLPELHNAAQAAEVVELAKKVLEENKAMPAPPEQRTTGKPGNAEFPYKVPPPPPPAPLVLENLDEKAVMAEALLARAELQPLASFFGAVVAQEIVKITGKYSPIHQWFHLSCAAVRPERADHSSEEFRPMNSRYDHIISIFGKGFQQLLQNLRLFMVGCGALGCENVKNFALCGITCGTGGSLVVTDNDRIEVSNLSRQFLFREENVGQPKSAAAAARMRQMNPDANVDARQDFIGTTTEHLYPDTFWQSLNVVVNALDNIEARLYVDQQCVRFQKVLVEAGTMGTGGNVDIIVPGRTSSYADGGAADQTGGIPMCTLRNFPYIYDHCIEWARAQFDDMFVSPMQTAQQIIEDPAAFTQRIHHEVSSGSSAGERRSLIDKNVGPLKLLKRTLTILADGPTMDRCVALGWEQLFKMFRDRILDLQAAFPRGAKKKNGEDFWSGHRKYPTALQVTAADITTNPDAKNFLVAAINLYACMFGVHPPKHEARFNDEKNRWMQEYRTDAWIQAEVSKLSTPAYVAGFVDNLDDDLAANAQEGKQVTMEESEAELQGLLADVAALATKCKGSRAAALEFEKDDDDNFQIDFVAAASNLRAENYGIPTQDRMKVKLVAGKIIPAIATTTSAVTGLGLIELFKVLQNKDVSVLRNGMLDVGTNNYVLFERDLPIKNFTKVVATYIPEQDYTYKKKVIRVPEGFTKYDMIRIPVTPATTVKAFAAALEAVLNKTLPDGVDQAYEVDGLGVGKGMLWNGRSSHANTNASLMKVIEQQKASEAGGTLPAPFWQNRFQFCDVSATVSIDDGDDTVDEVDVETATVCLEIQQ
# [3] = target: AMP-activated protein kinase, AMPK (Homo sapiens) (UniProt P54646+O43741+P54619+Q9UGJ0+Q9Y478+Q13131+Q9UGI9); experiment: AMP-dependent Kinase enzyme assay. An in vitro enzyme assay that detects ADP turnover that is directly proportional to AMPK activity. This uses naive AMPK that is activated during the assay with MK-8722; type: functional; conditions: 30 µM
# [4] = target: Sialic acid-binding Ig-like lectin 9 (Homo sapiens) (UniProt Q9Y336); experiment: Hs-Siglec9 ALPHAscreen SOP 20170721; conditions: 10 µM
# Chain of Sialic acid-binding Ig-like lectin 9 (Homo sapiens) (Q9Y336 whole entry): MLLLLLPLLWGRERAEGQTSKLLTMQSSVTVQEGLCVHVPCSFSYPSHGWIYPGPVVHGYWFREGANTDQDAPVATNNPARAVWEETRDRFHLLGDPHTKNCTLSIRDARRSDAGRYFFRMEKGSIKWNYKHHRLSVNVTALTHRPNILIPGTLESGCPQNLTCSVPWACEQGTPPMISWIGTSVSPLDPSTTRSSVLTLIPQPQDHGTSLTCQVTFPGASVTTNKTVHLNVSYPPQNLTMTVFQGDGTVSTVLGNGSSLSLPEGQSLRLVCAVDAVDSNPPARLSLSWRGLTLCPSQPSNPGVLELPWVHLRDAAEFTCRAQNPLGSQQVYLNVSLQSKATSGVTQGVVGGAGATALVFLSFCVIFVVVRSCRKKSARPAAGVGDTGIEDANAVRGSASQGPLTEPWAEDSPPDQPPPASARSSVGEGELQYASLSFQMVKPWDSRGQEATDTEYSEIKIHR
# Trypanosoma cruzi = experiment: Trypanosoma cruzi phosphomannomutase and mannose-1-phosphate guanylyltransferase assay; type: functional; conditions: 10 µM
# [5] = target: T2, Arginase-2, mitochondrial (Homo sapiens) (UniProt P78540); experiment: in vitro enzyme assay to detect the production of urea directly proportional to the activity of Arginase II; type: functional; conditions: 33.3 µM; note: in the data most compounds retested in dose-response had high values
# T2 sequence (whole entry): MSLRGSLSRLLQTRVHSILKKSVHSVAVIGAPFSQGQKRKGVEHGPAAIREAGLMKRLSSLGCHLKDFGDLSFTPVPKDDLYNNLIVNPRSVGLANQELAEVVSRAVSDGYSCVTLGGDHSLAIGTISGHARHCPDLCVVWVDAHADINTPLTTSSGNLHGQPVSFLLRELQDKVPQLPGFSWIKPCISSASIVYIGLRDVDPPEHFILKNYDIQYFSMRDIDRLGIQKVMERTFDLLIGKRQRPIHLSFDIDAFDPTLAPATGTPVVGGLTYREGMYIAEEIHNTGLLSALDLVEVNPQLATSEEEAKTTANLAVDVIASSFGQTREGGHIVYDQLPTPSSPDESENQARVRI
# [6] = target: T3, Proteasome subunit beta (Trypanosoma cruzi) (UniProt O96673); experiment: Trypanosoma cruzi proteasome chymotrypsin-like activity (TcProtChymo) assay.; note: in the data most compounds retested in dose-response had high values; type: functional; conditions: 9.37 µM
# T3 sequence (whole entry): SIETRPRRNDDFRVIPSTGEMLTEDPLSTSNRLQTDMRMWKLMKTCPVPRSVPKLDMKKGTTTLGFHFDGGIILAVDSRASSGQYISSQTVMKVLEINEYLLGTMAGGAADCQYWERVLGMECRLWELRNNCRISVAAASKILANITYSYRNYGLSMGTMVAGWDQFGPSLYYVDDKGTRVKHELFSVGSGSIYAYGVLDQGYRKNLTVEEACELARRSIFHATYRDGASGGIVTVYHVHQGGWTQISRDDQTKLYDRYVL
# Homo sapiens = organism: Homo sapiens; experiment: To identify inhibition of the IFN signalling (Jak-Stat) pathway via expression of an eGFP reporter gene under the control of an IFN-stimulated response element (ISRE) containing MxA promoter.; type: functional; conditions: 30 µM
# [7] = target: T4, Tyrosyl-tRNA synthetase, putative (Trypanosoma cruzi (strain CL Brener)) (UniProt Q4DSP6); experiment: Trypanosoma cruzi tyrosyl tRNA synthetase (TcYRS) _High Tyrosine SOP; type: functional; conditions: 30 µM; note: in the data most compounds retested in dose-response had high values
# T4 sequence (whole entry): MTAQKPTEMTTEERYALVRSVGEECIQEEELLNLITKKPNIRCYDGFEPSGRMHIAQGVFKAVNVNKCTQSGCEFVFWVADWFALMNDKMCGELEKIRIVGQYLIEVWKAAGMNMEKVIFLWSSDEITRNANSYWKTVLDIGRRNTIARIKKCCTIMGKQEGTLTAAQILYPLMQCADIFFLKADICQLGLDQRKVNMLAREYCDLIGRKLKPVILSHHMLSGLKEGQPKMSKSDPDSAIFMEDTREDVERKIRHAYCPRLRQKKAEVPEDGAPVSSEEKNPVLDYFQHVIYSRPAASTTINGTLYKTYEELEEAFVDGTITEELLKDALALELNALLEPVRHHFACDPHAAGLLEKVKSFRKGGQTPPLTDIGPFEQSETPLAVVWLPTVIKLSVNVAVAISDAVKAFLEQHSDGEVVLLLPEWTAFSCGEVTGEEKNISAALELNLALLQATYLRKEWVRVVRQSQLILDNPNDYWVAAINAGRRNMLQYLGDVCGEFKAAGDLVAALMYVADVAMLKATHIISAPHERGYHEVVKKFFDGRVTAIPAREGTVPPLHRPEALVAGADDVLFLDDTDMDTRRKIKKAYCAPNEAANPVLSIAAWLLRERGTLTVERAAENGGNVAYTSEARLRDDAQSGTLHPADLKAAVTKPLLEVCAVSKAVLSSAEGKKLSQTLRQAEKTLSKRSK
# [8] = target: T4, Tyrosyl-tRNA synthetase, putative (Trypanosoma cruzi (strain CL Brener)); experiment: Trypanosoma cruzi tyrosyl tRNA synthetase (TcYRS) SOP; type: functional; conditions: 30 µM
# [9] = target: Chromo domain-containing protein 1 (Saccharomyces cerevisiae (strain ATCC 204508 / S288c) (Baker's yeast)) (UniProt P32657); experiment: ScCHD-1 Enzyme Inhibition Assay; type: functional; conditions: 30 µM; note: in the data most compounds retested in dose-response had high values
# Chain of Chromo domain-containing protein 1 (Saccharomyces cerevisiae (strain ATCC 204508 / S288c) (Baker's yeast)) (P32657 whole entry, the tested form may be a part): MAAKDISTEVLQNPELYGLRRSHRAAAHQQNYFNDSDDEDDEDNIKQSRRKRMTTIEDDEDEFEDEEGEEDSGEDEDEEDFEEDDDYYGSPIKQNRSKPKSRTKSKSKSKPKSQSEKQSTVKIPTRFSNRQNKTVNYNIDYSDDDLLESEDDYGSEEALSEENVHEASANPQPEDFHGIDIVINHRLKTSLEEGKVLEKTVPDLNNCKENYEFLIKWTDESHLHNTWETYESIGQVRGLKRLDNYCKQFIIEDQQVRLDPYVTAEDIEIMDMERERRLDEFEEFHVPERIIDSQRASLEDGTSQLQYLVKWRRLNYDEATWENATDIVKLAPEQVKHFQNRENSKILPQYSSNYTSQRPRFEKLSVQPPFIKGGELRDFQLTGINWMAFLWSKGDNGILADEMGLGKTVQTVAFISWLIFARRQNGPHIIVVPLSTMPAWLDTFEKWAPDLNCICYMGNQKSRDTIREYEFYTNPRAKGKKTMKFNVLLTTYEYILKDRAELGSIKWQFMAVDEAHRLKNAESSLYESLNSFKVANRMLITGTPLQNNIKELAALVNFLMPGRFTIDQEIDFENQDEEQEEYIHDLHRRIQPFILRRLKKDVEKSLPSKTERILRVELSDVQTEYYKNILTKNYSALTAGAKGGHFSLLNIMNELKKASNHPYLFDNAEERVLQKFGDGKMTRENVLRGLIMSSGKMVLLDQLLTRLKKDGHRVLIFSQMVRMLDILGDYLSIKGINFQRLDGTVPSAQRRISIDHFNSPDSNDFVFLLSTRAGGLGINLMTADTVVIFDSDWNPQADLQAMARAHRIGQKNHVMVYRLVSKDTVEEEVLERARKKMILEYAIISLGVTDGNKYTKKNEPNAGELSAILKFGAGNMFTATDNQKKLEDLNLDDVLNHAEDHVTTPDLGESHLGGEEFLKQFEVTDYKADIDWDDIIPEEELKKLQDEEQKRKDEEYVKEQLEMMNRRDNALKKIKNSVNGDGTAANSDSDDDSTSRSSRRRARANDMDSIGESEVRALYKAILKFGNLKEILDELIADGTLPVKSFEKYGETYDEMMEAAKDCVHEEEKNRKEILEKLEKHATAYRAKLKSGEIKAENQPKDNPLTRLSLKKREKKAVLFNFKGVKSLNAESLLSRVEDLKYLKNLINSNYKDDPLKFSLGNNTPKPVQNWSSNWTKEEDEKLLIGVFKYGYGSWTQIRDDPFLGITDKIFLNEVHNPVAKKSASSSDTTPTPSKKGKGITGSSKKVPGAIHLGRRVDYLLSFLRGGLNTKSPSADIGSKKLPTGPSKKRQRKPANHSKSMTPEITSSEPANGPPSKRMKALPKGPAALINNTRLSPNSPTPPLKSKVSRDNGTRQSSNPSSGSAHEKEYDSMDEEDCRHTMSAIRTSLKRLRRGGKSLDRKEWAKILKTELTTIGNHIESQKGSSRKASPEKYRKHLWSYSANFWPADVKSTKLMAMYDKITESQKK
# Chain of Protein translocase subunit SecA (Escherichia coli (strain K12)) (P10408 whole entry): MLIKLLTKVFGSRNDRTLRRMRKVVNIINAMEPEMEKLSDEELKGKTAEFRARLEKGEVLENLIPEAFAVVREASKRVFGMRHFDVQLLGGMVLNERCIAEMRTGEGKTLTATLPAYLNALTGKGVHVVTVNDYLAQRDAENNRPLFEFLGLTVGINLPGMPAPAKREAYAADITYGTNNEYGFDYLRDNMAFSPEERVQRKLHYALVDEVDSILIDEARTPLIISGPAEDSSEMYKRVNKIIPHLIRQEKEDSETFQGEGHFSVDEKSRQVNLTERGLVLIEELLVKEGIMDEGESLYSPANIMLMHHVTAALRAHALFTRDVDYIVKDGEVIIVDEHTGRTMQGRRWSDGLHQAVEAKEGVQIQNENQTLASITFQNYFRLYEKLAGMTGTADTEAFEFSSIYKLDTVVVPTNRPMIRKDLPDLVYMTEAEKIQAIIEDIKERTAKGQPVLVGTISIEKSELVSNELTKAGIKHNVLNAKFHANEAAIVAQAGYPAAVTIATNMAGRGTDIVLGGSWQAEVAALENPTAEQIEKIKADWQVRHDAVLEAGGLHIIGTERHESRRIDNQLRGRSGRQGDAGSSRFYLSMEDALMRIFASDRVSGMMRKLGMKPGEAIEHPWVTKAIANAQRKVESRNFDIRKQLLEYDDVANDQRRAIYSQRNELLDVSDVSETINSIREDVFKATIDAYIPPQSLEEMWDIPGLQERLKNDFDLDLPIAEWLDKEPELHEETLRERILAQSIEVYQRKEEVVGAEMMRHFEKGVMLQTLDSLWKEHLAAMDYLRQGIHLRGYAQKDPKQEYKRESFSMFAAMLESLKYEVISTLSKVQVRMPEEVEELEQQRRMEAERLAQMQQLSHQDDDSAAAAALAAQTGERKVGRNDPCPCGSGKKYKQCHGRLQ
Structure (SMILES),Percent Effect [1] [%],Percent Effect [2] [%],Percent Effect [3] [%],Percent Effect [4] [%],Percent Effect (Trypanosoma cruzi) [%],Percent Effect [5] [%],Percent Effect [6] [%],Percent Effect (Homo sapiens) [%],Percent Effect [7] [%],Percent Effect [8] [%],Percent Effect [9] [%]
CC(C)c1noc(CCCC(=O)N2CCC(Cc3cccnc3)CC2)n1,1.54,-2.53,1.06,8.41,-6.14,4.18,-2.05,16.4,0.493,-3.8,-3.44
c1cc2n(n1)CC(CNCc1ccc(OC3CCCCC3)nc1)CN2 (stereo unspecified),-2.12,18.2,1.34,5.86,7.49,-1.78,5.41,-2.37,9.71,21.9,-7.9
Cc1ccsc1C(=O)NCCCn1nc2ccccn2c1=O,-1.75,16.2,-0.37,-0.759,-3.99,1.66,9.52,20.9,5.94,18.3,-8.98
CC(C)Cc1cc(C(=O)NCc2nnc[nH]2)[nH]n1,-3.85,7.89,11.2,7.63,-3.02,-4.73,13.1,-0.467,1.06,-2.6,-1.14
Cn1cc(Cl)cc1C(=O)N1CCCN(Cc2cccs2)CC1,-2.72,-10.5,7.51,-1.79,1.32,1.53,-1.34,-3.88,4.41,0,7.24
CCC1CN(CCNC(C)=O)CCN1CCOC (stereo unspecified),-0.705,16.2,-10.5,-8.99,-2.74,-4.81,18.2,5.73,7.39,13.6,-5.61
COCCOCc1cccc(NC(=O)N2CCCC2c2ccncc2)c1 (stereo unspecified),-2.97,13,-3.58,1.28,-4.02,1.9,5.09,16.9,6.67,7.06,-20.8
CCc1nc(C2CCCN(C(=O)c3ccc(OC(C)C)nc3)C2)no1 (stereo unspecified),-8.81,5.2,-0.62,-8.98,-3.43,3.16,1.05,15.9,-0.952,0,-17.8
CC(C)c1noc(CN(Cc2cccs2)C2CC2)n1,-4.69,-5.2,7.3,44.2,-5.61,4.14,5.16,18.1,-4.3,-8.64,2.56
Cc1nc(CN(C)C2CCN(CC(=O)N3CCOCC3)C2)no1 (stereo unspecified),-3.5,18.9,-5.27,-3.82,-3.62,-3.14,1.98,1.74,5.94,18.3,-3.28
O=C1CCCCN1Cc1cccc(NC(=O)N2CCSCC2)c1,-4.11,9.72,-6.98,26,2.43,8.83,12.1,8.32,6.32,12.8,-6.96
